Sa RN4220 lethal: S. aureus RN4220 growth inhibition | 330,000 tested, 0.33% active | OD600, 16 h | inhibition, % (test concentration not listed); in the data active means inhibition above about 85%;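 further: plate controls were untreated cells for no effect and reference antibiotic for full effect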
Sa ugtP lethal: growth inhibition of S. aureus ugtP deletion strain | growth inhibition, % (concentration not given with the values) | 330,000 tested, 0.54% active | AID 1259309 | S. aureus RN4220 ugtP deletion, OD600 growth, 16 h; in the data active means growth inhibition above about 68%;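 further: plate controls were untreated wells for no effect and antibiotic for full effect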
CCHF vOTU inh-1: blocks the CCHF virus ovarian tumor domain protease. CCHFV vOTU protease, Pep-AMC fluorescence. inhibition, % at 11.5 µM. 370,000 tested, 0.55% active. AID 651958; further: 0% = vehicle wells with enzyme and 100% = no enzyme wells
PfHsp40 yeast: rescue of PfHsp40-mediated yeast toxicity. 340,000 tested, 0.68% active. growth rescue, % at 12.5 µM. S. cerevisiae expressing PfHsp40, growth rescue, ATP luminescence. AID 504582; in the data active means growth rescue above about 28%, passing the limit was not always enough; inconclusive means no clear call, values can overlap the other calls;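 further: yeast W303a lacking pdr1 and pdr3 grown in galactose medium; growth measured after three days at 30 °C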
BJeLR viability: BJeLR cell viability loss; AID 1554; inhibition, % (concentration not given with the values); 300,000 tested, 0.17% active; BJeLR (HRASV12) viability, CellTiter-Glo ATP luminescence, 48 h; in the data active means inhibition above about 50%; inconclusive means no clear call, values can overlap the other calls
CCHF vOTU inh-2: confirmation of CCHF virus vOTU protease inhibitors. shares compounds with CCHF vOTU inh-1. Recombinant CCHFV vOTU, Pep-AMC fluorescence. inhibition, % at 11.5 µM. 1,900 tested, 17% active
Active calls of the source: *; ? = inconclusive; · = not tested or not shown. Sampled rows, rich in hits. Any-hit rate of the full collection: about 1.6%. Unless noted, no stated cut-off is given here; in the data, active means inhibition above about 30%; inactive means the rest.

SMILES	Sa RN4220 lethal	Sa ugtP lethal	CCHF vOTU inh-1	PfHsp40 yeast	BJeLR viability	CCHF vOTU inh-2
Cc1ccc(NP(=O)(c2ccc(N(C)C)cc2NC(=O)c2cccs2)N2CCOCC2)cc1Cl (stereo not drawn)	4	11	30*	0	1	-25
CCOc1ccc(NC(=O)N(CCN2CCOCC2)Cc2ccc3c(c2)CCCN3CC)cc1	-12	-8	41*	0	2	-17
CC(C)(C)NC(=O)CCN(N=Cc1ccncc1)C1=NS(=O)(=O)c2ccccc21	3	7	·	·	·	·
COc1cc(OC)c([N+](=O)[O-])cc1/C=N/NC(=O)c1ccncc1	·	·	34*	-2	4	5
CC1(C)Cc2c(c(-c3ccco3)[nH]c(=O)c2C#N)CS1	9	6	32*	-2	9	-6
CC(C)(C)NCCC(O)c1cc(C(F)(F)F)nc2c(C(F)(F)F)cccc12 (stereo not drawn)	·	·	30*	3	·	-18
C=CCOC(=O)C1=CC(c2ccc(C(F)(F)F)cc2)CC(OCc2ccc(CO)cc2)O1 (stereo not drawn)	1	6	·	·	·	·
CCSc1nnc(NC(=O)c2ccc(Br)s2)s1	48	27	-12	0	3	·
Cc1ccccc1N=C1c2ccccc2C(=O)C1[N+](=O)[O-] (stereo not drawn)	2	7	34*	0	-2	7
CCCCCCCCN1C(=O)[C@@H](CC(=O)NCC2CCCCC2)C[C@@]2(C(=O)OC)C1=C[C@H](COCc1ccccc1)O[C@@H]2C	·	·	31*	·	·	0
COc1ccc(C2C3C(=O)N(C(C)(C)C)C(=O)C3[C@]3(C)C(=O)N(c4cccc(Cl)c4)C(=O)N23)cc1 (stereo partly drawn)	6	-10	·	·	·	·
CCOc1ccc(S(=O)(=O)NCc2ccco2)c2ccccc12	6	-8	32*	1	4	-4
CC=CC1=CC(=O)CC(c2ccc(OC)c(OC)c2)C1 (stereo not drawn)	0	-4	·	·	·	·
COc1ccc2c(c1)C1C(CO2)C(c2ccccc2)[C@]2(C)C(=O)Nc3cc(Cl)ccc3C(=O)N12 (stereo partly drawn)	-10	8	·	·	·	·
CCCCc1c(-c2ccc(F)cc2F)ncn1CCc1ccccc1OC	·	·	40*	·	·	5
COc1ccc(CNS(=O)(=O)CCNC(=O)c2ccc(OC)cc2)cc1	7	2	31*	-1	-7	-14
O=C(CN1c2ccccc2Sc2ccccc21)NNC(=O)Nc1ccc(Cl)cc1	60	68	12	2	-1	·
COc1ccc(OC)c(-c2nnc3n2N=C(c2ccc(OC)c(OC4CCCC4)c2)CS3)c1	6	2	32*	2	·	23
CC(Cn1cnc([N+](=O)[O-])n1)=NNC(=O)c1ccc(Br)cc1	-10	34	·	·	·	·
CCOC(=O)c1c(C)oc2c1cc(NS(=O)(=O)c1ccc(C(=O)O)cc1)c1ccccc12	9	0	45*	1	-12	4
Cc1ccc(SCCNC(=S)Nc2ccccc2)cc1	2	-10	9	12	1	·
COc1ccccc1CNC(=O)C1CCC(CNc2c(N3CCC(C)CC3)c(=O)c2=O)CC1 (stereo not drawn)	3	1	31*	6	12	-6
O=C(/C=C/c1cccs1)NC(=S)NNC(=O)c1ccccc1O	46	5	5	·	-10	·
COc1cc(N)c2ncccc2c1SC	·	·	28	·	·	·
CC1(Cc2ccc(C(F)(F)F)o2)C(=O)Nc2cc(-c3ccc(F)cc3F)ccc21 (stereo not drawn)	·	·	39*	·	·	-1
SMILES	Sa RN4220 lethal	Sa ugtP lethal	CCHF vOTU inh-1	PfHsp40 yeast	BJeLR viability	CCHF vOTU inh-2
S=C(NN=Cc1ccccn1)N(Cc1ccccn1)Cc1ccccn1	·	·	-21	1	·	·
CCCCNC(=O)c1ccc2nc(-c3ccco3)c(-c3ccco3)nc2c1	12	3	48*	1	6	8
Cc1ccc(S(=O)(=O)NC(=O)Cn2nnc(-c3ccccc3)c2COc2ccc3ccccc3c2)cc1	·	·	34*	·	·	2
COc1ccc(-c2cc(=O)[nH][nH]2)cc1OC	5	-1	60*	0	-10	-19
COc1ccc(N2C(=O)[C@@H]3[C@H](C2=O)[C@H]2c4ccccc4C=CN2[C@@H]3C(C)=O)cc1	1	3	92*	-1	·	92*
Cc1ccc(/C=C/C(=O)Nc2nccs2)o1	13	5	51*	6	6	2
O=C(Nc1ccc(C(=O)O)cc1)/C(=C\C=C\c1ccccc1)NC(=O)c1cccc(Br)c1	2	9	30*	0	5	22
CC(=O)Nc1ccc(NC2=C/C(=N/S(=O)(=O)c3cccs3)c3ccccc3C2=O)cc1	·	·	110*	1	-4	97*
Cc1ccc(OCC(=O)NN=Cc2cccs2)c([N+](=O)[O-])c1	6	4	·	·	·	·
CCn1nc(C)c(C=NNC(=O)Cn2nccc2C)c1C	4	3	·	·	·	·
CO[C@@]1(NC(=O)C2SC(=C(C(N)=O)C(=O)O)S2)C(=O)N2C(C(=O)O)=C(CSc3nnnn3C)CS[C@@H]21 (stereo partly drawn)	·	·	-3	-1	·	·
O=S(=O)(Nc1cc(Sc2ncn[nH]2)c(O)c2ccccc12)c1ccccc1	17	-10	105*	24	·	97*
CN(C1=C(N2CCCCC2)C(=O)c2ccccc2C1=O)c1ccccc1	1	7	41*	0	-7	-3
Cc1cccc(C=NNC(=O)c2ccncc2)n1	3	1	·	·	·	·
O=C(O)CSc1cc(NS(=O)(=O)c2ccc(Br)cc2)c2ccccc2c1O	·	·	114*	0	5	104*
Cc1ccc(-n2cccc2/C=C2/C(=N)N3C(=NC2=O)SN=C3S(C)(=O)=O)cc1Cl	17	30	52*	0	·	8
COc1ccc2ccccc2c1C1CC(=O)N2CN(Cc3ccco3)CSC2=C1C#N (stereo not drawn)	-6	9	33*	0	-8	22
NC(=O)NN=Cc1c(O)ccc2oc3c(c12)CCCC3	2	4	·	·	·	·
FC(F)(F)c1cccc(-c2cc3nc(NCCCn4ccnc4)ccn3n2)c1	·	·	0	·	·	·
Cc1cc(C)nc(SCC(=O)N(C)CC(=O)Nc2c(Cl)cccc2Cl)n1	1	1	34*	0	-5	-11
O=c1c2ccccc2c(C=NC2CCN(Cc3ccccc3)CC2)c(O)n1Cc1ccc2c(c1)OCO2	4	-2	31*	·	2	-16
COc1nccnc1NS(=O)(=O)c1ccc(NC(=S)NC(=O)/C=C/c2ccc(F)cc2)cc1	4	5	38*	0	-6	-14
CCOc1ccc(CCNC(=O)c2ccc(CS(=O)Cc3ccc(Cl)cc3)o2)cc1OCC (stereo not drawn)	3	15	11	2	2	·
COc1ccc(C(=O)NNC(=O)c2cc(C)nc3ccccc23)cc1	3	-8	-7	0	·	·
CCCn1c(=O)c(C(=O)Nc2ccccc2)c(O)c2ccccc21	-7	21	14	1	5	·
